Tests used:
Test in all cases: log2 ratio of Biotin-Ahx-Ub-VS probe labelling (fragment/DMSO); higher = less target engagement (more negative = stronger competition), active = hit call of the paper (q ≤ 0.05, log2 ratio ≤ -1)
Conditions in all cases: compound concentration: 200 uM; treatment time: 3 h
[1] = target: USP34 (UniProt Q70CQ2)
Procedure, shortened: (§1)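 Labelled DUBs were enriched with NeutrAvidin, digested with LysC and trypsin, and run by diaPASEF LC-MS/MS. The labelling used Biotin-Ahx-Ub-VS at 0.5 µM final for 1 h on HEK293T lysate (495 µg per sample) previously treated in triplicate with fragment at 200 µM or vehicle for 3 h. Values are average log2 fragment/vehicle ratios by unpaired t-test on global-median-normalised Spectronaut quantities of proteins with ≥2 unique peptides.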

[2] = target: T1, USP36 (UniProt Q9P275)
T1 sequence (whole entry): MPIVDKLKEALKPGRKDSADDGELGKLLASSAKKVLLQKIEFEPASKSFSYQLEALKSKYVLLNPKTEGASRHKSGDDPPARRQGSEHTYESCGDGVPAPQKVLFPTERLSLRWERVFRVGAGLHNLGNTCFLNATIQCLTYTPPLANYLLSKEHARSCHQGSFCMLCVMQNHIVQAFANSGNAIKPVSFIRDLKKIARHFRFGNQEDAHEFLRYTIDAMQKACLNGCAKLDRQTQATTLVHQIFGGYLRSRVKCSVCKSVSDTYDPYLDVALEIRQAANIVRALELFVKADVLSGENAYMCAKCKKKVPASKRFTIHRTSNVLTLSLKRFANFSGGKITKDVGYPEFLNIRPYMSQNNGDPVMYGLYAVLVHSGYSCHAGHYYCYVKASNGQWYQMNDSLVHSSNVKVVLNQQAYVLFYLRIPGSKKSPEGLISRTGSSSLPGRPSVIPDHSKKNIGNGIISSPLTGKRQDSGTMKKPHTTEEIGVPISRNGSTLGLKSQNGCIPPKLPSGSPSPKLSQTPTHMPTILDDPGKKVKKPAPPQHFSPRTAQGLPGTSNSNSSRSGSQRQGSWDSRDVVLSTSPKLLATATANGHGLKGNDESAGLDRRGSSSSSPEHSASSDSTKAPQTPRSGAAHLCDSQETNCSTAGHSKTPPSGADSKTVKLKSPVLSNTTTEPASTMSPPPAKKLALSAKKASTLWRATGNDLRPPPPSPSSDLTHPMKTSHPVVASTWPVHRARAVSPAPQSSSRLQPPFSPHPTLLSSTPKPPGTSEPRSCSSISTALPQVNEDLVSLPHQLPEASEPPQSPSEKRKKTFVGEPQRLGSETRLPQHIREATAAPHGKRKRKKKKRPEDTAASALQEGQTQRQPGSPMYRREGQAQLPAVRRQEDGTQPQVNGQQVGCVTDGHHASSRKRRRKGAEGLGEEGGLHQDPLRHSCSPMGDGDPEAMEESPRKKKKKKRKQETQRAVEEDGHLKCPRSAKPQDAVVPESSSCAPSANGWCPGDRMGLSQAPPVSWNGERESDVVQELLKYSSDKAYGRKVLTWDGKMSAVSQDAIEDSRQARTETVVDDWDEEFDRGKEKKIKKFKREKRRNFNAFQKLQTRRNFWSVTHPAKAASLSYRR
Procedure, shortened: as §1

[3] = target: T2, USP38 (UniProt Q8NB14)
T2 sequence (whole entry): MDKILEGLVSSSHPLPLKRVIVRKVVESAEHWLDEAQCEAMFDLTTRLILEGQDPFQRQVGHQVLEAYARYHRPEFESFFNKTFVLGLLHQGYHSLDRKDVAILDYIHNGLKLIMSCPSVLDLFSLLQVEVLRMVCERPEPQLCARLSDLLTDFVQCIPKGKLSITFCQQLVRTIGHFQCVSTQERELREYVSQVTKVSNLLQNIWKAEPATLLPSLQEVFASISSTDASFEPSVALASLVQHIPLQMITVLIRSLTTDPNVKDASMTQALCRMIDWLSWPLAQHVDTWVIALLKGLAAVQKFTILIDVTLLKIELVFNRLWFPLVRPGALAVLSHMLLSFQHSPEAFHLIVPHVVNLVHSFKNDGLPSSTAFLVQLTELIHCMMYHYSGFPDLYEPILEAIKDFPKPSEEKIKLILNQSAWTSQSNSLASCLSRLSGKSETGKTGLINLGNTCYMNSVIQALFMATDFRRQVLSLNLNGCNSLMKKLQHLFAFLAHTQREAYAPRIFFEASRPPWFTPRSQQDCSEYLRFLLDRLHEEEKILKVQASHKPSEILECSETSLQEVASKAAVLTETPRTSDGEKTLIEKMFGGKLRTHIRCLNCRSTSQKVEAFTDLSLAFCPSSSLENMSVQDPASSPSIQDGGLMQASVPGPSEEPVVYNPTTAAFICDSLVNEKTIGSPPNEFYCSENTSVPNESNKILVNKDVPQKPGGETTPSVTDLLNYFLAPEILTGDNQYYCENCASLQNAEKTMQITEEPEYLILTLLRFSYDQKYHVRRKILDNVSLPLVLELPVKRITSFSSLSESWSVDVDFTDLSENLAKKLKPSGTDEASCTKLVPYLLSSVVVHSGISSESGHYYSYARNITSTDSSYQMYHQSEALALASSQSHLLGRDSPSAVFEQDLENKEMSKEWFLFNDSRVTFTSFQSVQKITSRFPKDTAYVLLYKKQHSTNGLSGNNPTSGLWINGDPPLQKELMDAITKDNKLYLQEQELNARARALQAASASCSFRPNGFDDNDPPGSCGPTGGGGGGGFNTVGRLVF
Procedure, shortened: as §1

[4] = target: T3, USP39 (UniProt Q53GS9)
T3 sequence (whole entry): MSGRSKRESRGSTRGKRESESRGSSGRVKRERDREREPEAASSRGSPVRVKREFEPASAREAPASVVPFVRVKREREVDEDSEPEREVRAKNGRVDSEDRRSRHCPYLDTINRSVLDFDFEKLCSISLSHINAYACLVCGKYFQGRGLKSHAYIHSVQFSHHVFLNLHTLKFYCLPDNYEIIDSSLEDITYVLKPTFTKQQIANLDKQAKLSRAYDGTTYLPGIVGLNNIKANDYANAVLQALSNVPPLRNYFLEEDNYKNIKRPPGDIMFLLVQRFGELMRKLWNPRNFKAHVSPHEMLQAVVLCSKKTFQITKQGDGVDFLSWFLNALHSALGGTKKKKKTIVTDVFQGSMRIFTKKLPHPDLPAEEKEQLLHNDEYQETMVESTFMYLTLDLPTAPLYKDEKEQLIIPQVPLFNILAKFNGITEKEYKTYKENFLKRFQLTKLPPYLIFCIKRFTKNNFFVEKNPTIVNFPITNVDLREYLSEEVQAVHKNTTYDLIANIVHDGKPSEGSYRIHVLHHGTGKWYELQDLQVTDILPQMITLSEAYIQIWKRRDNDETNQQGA
Procedure, shortened: as §1

[5] = target: T4, USP4 (UniProt Q13107)
T4 sequence (whole entry): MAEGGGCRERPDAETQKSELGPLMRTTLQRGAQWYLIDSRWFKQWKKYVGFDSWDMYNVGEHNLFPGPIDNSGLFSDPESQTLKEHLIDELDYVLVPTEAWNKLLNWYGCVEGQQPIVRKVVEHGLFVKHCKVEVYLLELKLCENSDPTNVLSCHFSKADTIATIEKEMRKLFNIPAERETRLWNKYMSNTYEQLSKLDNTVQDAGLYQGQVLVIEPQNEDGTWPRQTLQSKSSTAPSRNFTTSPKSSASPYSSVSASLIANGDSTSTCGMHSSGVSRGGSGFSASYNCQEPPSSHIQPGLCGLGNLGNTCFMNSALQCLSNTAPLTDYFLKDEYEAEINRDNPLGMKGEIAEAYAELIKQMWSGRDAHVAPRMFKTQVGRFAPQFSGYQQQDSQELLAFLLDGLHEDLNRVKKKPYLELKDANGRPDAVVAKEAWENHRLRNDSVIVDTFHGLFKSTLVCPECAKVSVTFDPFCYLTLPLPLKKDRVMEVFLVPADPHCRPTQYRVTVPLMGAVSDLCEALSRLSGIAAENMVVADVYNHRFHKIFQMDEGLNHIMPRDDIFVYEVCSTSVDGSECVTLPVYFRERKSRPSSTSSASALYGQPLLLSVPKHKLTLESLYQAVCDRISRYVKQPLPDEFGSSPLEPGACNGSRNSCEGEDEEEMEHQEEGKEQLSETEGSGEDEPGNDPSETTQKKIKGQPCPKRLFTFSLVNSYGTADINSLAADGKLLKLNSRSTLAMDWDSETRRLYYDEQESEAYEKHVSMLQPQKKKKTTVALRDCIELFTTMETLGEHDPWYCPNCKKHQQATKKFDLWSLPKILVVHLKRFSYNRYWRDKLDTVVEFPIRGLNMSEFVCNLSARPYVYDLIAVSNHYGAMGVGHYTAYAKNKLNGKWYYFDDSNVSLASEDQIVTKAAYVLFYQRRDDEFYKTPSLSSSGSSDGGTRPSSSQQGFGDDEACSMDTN
Procedure, shortened: as §1

Measured: log2 ratio of Biotin-Ahx-Ub-VS probe labelling

Sequence of USP34 (Q70CQ2 whole entry, the tested form may be a part): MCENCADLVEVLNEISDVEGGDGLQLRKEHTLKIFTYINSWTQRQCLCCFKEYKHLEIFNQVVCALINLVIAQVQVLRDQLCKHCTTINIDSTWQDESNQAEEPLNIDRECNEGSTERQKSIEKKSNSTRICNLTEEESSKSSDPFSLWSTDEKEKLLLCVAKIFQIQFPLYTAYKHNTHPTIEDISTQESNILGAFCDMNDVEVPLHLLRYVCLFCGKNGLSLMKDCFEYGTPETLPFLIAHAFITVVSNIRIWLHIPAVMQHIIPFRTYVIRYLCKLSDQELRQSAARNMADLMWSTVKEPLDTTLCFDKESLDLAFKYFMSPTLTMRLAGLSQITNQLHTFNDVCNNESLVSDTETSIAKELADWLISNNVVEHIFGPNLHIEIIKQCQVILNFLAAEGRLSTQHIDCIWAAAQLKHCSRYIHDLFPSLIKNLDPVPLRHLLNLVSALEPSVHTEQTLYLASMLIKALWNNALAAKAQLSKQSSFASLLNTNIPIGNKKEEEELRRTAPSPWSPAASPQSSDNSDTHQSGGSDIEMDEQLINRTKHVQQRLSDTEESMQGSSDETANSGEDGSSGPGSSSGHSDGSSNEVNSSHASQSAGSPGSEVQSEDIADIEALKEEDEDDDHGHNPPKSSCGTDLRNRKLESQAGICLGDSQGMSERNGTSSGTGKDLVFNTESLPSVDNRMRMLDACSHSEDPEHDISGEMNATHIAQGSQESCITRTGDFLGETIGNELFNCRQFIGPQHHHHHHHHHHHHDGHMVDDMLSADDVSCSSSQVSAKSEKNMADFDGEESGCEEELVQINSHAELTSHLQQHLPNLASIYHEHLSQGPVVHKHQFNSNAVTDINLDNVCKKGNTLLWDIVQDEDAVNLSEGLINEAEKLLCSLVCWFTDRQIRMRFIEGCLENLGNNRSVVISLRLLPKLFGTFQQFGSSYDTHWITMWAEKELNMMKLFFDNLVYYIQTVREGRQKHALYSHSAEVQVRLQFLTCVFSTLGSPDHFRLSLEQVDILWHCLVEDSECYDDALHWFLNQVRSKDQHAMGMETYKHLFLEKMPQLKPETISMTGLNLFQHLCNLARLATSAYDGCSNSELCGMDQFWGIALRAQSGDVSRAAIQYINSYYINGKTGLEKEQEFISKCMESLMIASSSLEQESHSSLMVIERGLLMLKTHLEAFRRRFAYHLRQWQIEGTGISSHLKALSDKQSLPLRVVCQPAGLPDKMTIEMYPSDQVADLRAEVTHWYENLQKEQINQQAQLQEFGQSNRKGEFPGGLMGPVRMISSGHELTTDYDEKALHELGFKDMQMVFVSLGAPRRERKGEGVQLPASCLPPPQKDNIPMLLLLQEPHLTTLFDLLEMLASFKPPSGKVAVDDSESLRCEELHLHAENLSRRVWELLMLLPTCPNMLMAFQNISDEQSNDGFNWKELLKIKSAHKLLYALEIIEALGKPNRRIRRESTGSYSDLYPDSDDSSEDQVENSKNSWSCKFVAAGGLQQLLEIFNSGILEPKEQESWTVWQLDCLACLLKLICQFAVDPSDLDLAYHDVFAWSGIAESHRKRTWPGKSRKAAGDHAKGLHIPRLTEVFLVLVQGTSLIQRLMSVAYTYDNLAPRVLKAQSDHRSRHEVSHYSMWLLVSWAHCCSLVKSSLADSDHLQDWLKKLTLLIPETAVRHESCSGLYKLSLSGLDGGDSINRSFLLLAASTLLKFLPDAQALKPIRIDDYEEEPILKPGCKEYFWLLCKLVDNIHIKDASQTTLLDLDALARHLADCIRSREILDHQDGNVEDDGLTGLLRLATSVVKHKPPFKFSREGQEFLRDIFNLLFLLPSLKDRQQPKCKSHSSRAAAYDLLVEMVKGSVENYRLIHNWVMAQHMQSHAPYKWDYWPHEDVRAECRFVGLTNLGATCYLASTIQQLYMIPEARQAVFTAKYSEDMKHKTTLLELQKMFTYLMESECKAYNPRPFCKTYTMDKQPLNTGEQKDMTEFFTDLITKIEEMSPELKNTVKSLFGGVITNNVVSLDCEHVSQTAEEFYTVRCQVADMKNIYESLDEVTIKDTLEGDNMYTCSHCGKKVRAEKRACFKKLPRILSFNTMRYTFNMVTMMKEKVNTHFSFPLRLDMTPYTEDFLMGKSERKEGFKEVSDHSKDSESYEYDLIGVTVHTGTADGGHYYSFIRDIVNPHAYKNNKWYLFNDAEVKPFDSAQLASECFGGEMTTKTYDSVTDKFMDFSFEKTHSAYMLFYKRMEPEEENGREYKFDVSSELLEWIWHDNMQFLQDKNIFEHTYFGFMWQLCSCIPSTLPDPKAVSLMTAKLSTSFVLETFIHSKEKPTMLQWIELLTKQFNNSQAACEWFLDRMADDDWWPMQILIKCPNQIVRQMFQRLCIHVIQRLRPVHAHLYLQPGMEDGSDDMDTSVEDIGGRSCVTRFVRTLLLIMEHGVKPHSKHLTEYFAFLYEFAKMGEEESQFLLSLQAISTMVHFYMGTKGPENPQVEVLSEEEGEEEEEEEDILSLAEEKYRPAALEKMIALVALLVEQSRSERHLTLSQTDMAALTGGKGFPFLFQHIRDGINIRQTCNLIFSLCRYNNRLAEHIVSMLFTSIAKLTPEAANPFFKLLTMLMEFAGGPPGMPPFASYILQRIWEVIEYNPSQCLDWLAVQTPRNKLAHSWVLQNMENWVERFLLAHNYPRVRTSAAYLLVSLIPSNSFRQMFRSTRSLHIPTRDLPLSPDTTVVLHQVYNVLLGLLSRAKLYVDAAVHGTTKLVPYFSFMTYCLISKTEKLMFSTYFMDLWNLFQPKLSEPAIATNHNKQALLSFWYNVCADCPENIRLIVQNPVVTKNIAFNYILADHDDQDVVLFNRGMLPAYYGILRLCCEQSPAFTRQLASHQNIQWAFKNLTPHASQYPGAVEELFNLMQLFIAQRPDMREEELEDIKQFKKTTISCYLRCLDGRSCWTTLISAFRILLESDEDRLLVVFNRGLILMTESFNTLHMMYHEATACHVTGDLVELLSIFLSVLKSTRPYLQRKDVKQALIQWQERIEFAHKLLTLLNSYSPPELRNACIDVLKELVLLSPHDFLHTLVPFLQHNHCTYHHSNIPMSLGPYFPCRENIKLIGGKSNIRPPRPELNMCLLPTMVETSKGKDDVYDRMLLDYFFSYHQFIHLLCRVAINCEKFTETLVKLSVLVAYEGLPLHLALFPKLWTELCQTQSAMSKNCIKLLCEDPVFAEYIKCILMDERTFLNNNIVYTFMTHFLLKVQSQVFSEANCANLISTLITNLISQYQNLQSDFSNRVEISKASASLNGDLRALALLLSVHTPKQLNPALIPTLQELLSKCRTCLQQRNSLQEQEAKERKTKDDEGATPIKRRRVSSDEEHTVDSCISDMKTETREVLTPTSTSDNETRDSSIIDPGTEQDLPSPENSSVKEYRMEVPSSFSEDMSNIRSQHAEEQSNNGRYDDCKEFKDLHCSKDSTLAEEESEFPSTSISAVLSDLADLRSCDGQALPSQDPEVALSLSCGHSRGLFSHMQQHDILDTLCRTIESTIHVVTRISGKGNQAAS

CN(C)C(=O)c1ccc(CNC(=O)CCl)cc1
inactive: [1] 0.0263 | [2] 0.0235 | [3] 0.231 | [4] 0.0923 | [5] 0.059

Source: the supplement of paper PMC11732987, “Enantioselective OTUD7B fragment discovery through chemoproteomics screening and high-throughput optimisation” (Communications Chemistry, 2025)
